A selection: hits, their analogues and other compounds. The true share with any hit is near 2.4%.
D2 PAM-1 – human D2 receptor positive allosteric modulation; DiscoveRx D2 beta-arrestin cells, luminescence, 90 min; 100% = 57 uM dopamine signal; 0.23% of 360,000 active; potentiation, % (test concentration not listed); P14416; in the data active = potentiation above about 50%; inconclusive = mostly about 30% to 49%
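PathHunter D2 cells, attached overnight at 37 deg C, received compound in DMSO plus dopamine at EC20 (50 nM final) for 90 min at 37 deg C. Beta-arrestin recruitment was read as luminescence after 1 h with detection reagent at ambient temperature.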
D2 ag-1 – activates the human D2 dopamine receptor | 0.53% of 340,000 active | AID 485358 | HEK293 T-REx D2 cells, calcium flux agonist mode | P14416 | activation, % at 2 µM;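 active = activation over 3 SD above normal in the single-dose calcium agonist read, cut at about 30% in these data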; also: 0% is about no effect
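Agonism is scored from calcium flux in a force-coupled, inducible HEK293 cell line expressing D2, read kinetically for 180 s after compound addition against dopamine controls.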
D2 PAM-2 – D2 dopamine receptor (human) potentiation. P14416. HEK293 T-REx D2, calcium flux, EC20 dopamine potentiation. potentiation, % at 10 µM. 0.34% of 340,000 active. AID 485347;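 active = potentiation over 3 SD above the plate norm, cut at about 30% in these data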; also: 0% is about no effect
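Potentiation of an EC20 dopamine calcium response is measured in a force-coupled, tetracycline-inducible Hek293 Trex D2 line. Compound-only kinetic reads over 180 s flag agonists before dopamine addition.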
D2 antagonist – antagonists of human D2 dopamine receptor | HEK293 TREx D2 cells, calcium flux, dopamine EC80 | AID 485344 | inhibition, % at 10 µM | 2% of 340,000 active; in the data active = inhibition above about 30%; inactive = below that, where a call was filed; also: 0% is about no effect
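Antagonism is scored as inhibition of an EC80 dopamine-evoked calcium signal in a force-coupled, tetracycline-inducible HEK293 T-REx D2 line, with compound present 180 s before agonist.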
D2 ag-2 – human D2 receptor agonism in beta-arrestin assay; P14416; AID 624465; activation, % (concentration not given with the values); DiscoveRx PathHunter D2 beta-arrestin, luminescence, 90 min; 100% = 57 uM dopamine signal; 0.084% of 360,000 active; in the data active = activation above about 40%; inconclusive = between about 15% and that limit
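Agonist mode: compounds alone added to overnight-plated D2 PathHunter cells for 90 min at 37 C, with 57 uM final dopamine (EC100) defining full response. Beta-arrestin recruitment detected by chemiluminescent reagent, read after 1 h at ambient temperature.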
D3 arrestin ag – D3 receptor agonism confirmed, beta-arrestin readout | shares compounds with D2 ag-1 | DiscoveRx D3 beta-arrestin cells, luminescence, 90 min | Potency, µM (highest dose often 76.9 µM), inactives show at the highest dose activation, most hits filed as activators | 4% of 2,300 active;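 also: potency is read from the fitted curve at half-maximal effect; 100% = dopamine control response; nearly all actives have a fitted effect of over 70% in size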
Target sequence (P35462 whole entry, looked up): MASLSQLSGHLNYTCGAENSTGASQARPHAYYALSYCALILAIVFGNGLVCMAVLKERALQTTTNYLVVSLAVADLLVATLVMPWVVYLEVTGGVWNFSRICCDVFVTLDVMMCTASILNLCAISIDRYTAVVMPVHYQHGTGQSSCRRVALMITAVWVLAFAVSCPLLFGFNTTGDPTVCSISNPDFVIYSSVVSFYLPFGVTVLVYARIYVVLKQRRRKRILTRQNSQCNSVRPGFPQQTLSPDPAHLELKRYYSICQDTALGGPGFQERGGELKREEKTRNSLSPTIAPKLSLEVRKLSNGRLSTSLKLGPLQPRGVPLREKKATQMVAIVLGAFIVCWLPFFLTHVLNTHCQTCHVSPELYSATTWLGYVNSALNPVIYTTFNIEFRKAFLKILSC
D2 ag-3 – counter-screen for D3 agonists: human D2 dopamine receptor agonism; Potency, µM (titrated, usually from 76.9 µM), for inactives: at the highest dose activation, most hits filed as activators; DiscoveRx PathHunter D2 beta-arrestin, luminescence, 90 min; response scale: percent relative to full dopamine signal; 5.9% of 2,300 active; shares compounds with D2 ag-1; also: potency is read from the fitted curve at half-maximal effect; % of control where 0% means no effect; nearly all actives have a fitted effect of over 70% in size
* hit, by the source's call; ? = inconclusive; nt = no result shown. Unless noted, calls follow the shape of the dose curve; as a rule, active = well fitted activation curve with a large enough effect; inconclusive = small, poorly fitted or top-dose-only effect; inactive = flat fitted curve, though single readings scatter.

SMILES	D2 PAM-1	D2 ag-1	D2 PAM-2	D2 antagonist	D2 ag-2	D3 arrestin ag	D2 ag-3
Cc1cccc2sc(N(Cc3cccnc3)C(=O)C3COc4ccccc4O3)nc12 (configuration not stated)	nt	nt	-13	nt	nt	nt	nt
Cc1ccc(CNC(=O)CCN2C(=O)C(C)Oc3ccc(C)cc32)cc1 (configuration not stated)	nt	-1	19	nt	nt	nt	nt
COc1cc(OC)c2c(C)c(CC(=O)NCc3ccccc3OC)c(=O)oc2c1	nt	-1	0	nt	nt	nt	nt
CCCS(=O)(=O)NC(=O)C1(C)CCCN(C(=O)COc2ccc(Cl)cc2Cl)C1 (configuration not stated)	-22	nt	nt	nt	-7	nt	nt
CCc1ccc(S(=O)(=O)c2nnn3c2nc(Nc2cccc(C)c2C)c2sccc23)cc1	nt	-1	3	nt	nt	nt	nt
Cc1cccc(-c2nc(S(=O)(=O)c3ccccc3)c(N3CCN(c4ccccc4)CC3)o2)c1	nt	nt	-5	nt	nt	nt	nt
O=C(Nc1ccccc1F)c1ccc(CN2CCN(c3ccccc3)CC2)cc1	10	85*	-18	81*	?	16%	18µM*
CN=c1scc(-c2cccs2)n1/N=C/c1ccc(O)c(O)c1O	109*	66*	-22	89*	182*	25µM*	14µM*
O=C(CCCc1ccccc1)NC1CC(=O)N(c2ccc(F)cc2)C1 (configuration not stated)	nt	1	nt	nt	nt	nt	nt
OC(COCC1COc2ccccc2O1)CN1CCN(c2ccccc2F)CC1 (configuration not stated)	-10	60*	-23	84*	7	?	?
CC1CC(C)(C)Nc2ccc(OC(=O)c3ccco3)cc21 (configuration not stated)	112*	1	10	0	?	nt	nt
O=C(Nc1ccc(CN2CCOCC2)cc1)c1ccc(-c2cccc([N+](=O)[O-])c2)o1	-11	-2	-15	6	3	nt	nt
CCc1ccc(-n2nc(CO)c(C(=O)NCc3ccccc3OC)n2)cc1	nt	-1	nt	nt	nt	nt	nt
Cn1ccc2ccc(C3=CC(=O)C[C@H](c4ccc(F)cc4)C3)cc21	-5	-1	-12	-10	-3	-5%	1%
COc1cc(NC(=O)COCc2cc(-c3ccc(F)cc3)on2)cc(OC)c1OC	nt	-2	1	nt	nt	nt	nt
CC(=O)Nc1ccc(NS(=O)(=O)c2ccc(C)cc2)cc1[N+](=O)[O-]	-7	-1	0	-3	-1	nt	nt
OCC(O)CN1CCN(c2ccccc2)CC1 (configuration not stated)	-16	82*	-22	59*	14	-5%	17%
CCc1ccc2ncc3c(-c4ccc(F)cc4)nn(CC(=O)NC4CCCCC4)c3c2c1	nt	0	19	nt	nt	nt	nt
Cn1c(N2CCN(c3ccccn3)CC2)nc2c1c(=O)n(Cc1ccc(Cl)cc1)c(=O)n2C	-7	47*	-10	49*	5	18%	?
O=C(CCN1CCN(c2ccccc2)CC1)NNC(=O)Cc1c(F)cccc1Cl	-39	79*	-24	60*	6	?	14%
O=C(O)CCSc1nc2ccccc2s1	0	2	8	5	-1	nt	nt
O=C(NCc1ccccc1Br)C1CCCN(C(=O)N2CCOc3ccccc32)C1 (configuration not stated)	nt	1	-3	nt	nt	nt	nt
C/C(=N\NC(=O)CN1CCCCC1)c1ccccc1O	-19	65*	-30	85*	9	10%	13%
CC(=O)Nc1ccc(C(=O)OCCCOC(=O)c2ccc(NC(C)=O)cc2)cc1	-13	76*	-14	15	-1	-5%	-4%
COc1ccc(N2CCN(Cc3nc(N)nc(N4CCCc5ccccc54)n3)CC2)cc1	-9	49*	-12	7	4	4%	14%
SMILES	D2 PAM-1	D2 ag-1	D2 PAM-2	D2 antagonist	D2 ag-2	D3 arrestin ag	D2 ag-3
C=CCn1c(-c2cc(OC)cc(OC)c2)n[nH]c1=S	-4	0	3	-17	1	nt	nt
Cc1cc(C)c(NC(=O)c2nc3ccccc3nc2N2CCCCC2)c(C)c1	nt	0	3	nt	nt	nt	nt
COc1ccc(CCNC(=O)c2nonc2N)cc1OC	-15	0	-1	7	1	nt	nt
O=C(CN1C(=O)COc2ccccc21)NCCCN1CCN(c2ccccc2F)CC1	-32	56*	-18	78*	14	2%	20%
CCCCC(=O)Nc1cccc(-c2nc3ccccc3s2)c1	nt	nt	7	nt	nt	nt	nt
Cc1cc(C)cc(NC(=O)c2cc(C)nn2C)c1	-6	34*	-14	2	-5	3%	-1%
CCN(Cc1ccccc1)C(=O)Cn1c(=O)n(-c2cccc(C)c2)c(=O)c2c1c1cc(C)ccc1n2C	nt	0	6	nt	nt	nt	nt
Cc1ccccc1CN1CCN(CC(=O)NCCCN2CCN(c3ccc(F)cc3)CC2)C1=O	-37	5	-16	64*	-2	0%	22%
O=S(=O)(c1ccc(F)cc1)N1CCc2ccccc21	7	8	3	36*	1	4%	2%
O=C(NCC1CCCO1)C(=O)NCC(c1ccco1)N1CCN(c2ccccc2F)CC1 (configuration not stated)	6	58*	-11	48*	10	32µM*	?
CC(COc1ccccc1)N(CCCl)Cc1ccccc1 (configuration not stated)	-16	90*	-28	61*	4	-8%	18%
CCc1ccc(NC(=O)C(=O)NCCN2CCN(C(=O)c3ccco3)CC2)cc1	20	67*	-23	1	?	5µM*	?
Cc1ccc(-c2c[n+](CC(=O)Nc3ccccc3C)c3n2CCC3)cc1	-29	0	-22	28	-2	nt	nt
CCOc1cc(CN2CCCCCC2)ccc1OC	-5	0	-12	7	-7	nt	nt
Cc1nc(SCc2ccccc2)c([N+](=O)[O-])[nH]1	-10	0	-1	22	-5	-23%	-7%
C=CCN(CC=C)CCOc1ccccc1	-23	53*	-24	-12	-2	3%	8%
CCc1ccccc1NC(=O)C1CCCN1S(=O)(=O)c1ccc(-c2ccc(=O)[nH]n2)s1 (configuration not stated)	-10	10	5	-15	7	11%	2%
